Assay outcomes (PubChem BioAssay)
The sample as a whole holds a higher share of hits than the screen did.
HT1080-NT tox: qHTS for induction of synthetic lethality in tumor cells producing 2HG: qHTS for the HT-1080-NT fibrosarcoma cell line; HT-1080-NT fibrosarcoma viability, CellTiter-Glo ATP luminescence, 48 h; Potency, µM (series often up to 46.1 µM), without a hit: at the highest dose activity, negative = less viability, usual class: cytotoxic; actives 1.6% (n = 360,000); AID 686970, 2013;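 note: NT is the 2HG producing partner of a matched IDH1 knockdown line; potency is the fitted concentration of half-maximal effect; 0% = DMSO-treated cells and -100% = media-only wells without cells; nearly all actives have a fitted effect of over 55% in size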
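HT-1080-NT fibrosarcoma cells (2HG-overproducing), 750 cells/well in RPMI with 5% FBS, dosed after 2 h and incubated 48 h at 37C. CellTiter-Glo luminescence normalized to DMSO and no-cell wells; concentration-response curves fitted and classed.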
HT1080 IDH1KD tx: qHTS for induction of synthetic lethality in tumor cells producing 2HG: qHTS for the HT-1080-IDH1KD cell line; HT-1080 IDH1 knockdown viability, ATP luminescence, 48 h; Potency, µM (top dose mostly 46.1 µM), for inactives: top-dose activity, negative = toxicity, hits mostly cytotoxic; actives 2% (n = 360,000); AID 686971, 2013;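 note: potency is the fitted concentration of half-maximal effect; 0% = DMSO wells and -100% = cell-free medium wells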
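CellTiter-Glo luminescence after 48 h compound exposure at 37 degrees C of IDH1-knockdown HT-1080 cells in 5% FBS RPMI. %Activity scaled between DMSO wells and cell-free media wells, with curves fitted and assigned curve classes.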
IL-1B inflam inh: qHTS for Inhibitors of Inflammasome Signaling: IL-1-beta AlphaLISA Primary Screen. activity change, % at 57.5 µM. actives 4.7% (n = 360,000). THP-1 LPS/ATP IL-1B secretion, AlphaLISA, 16 h; stronger effect = lower value. AID 743279, 2014; in the data active = activity change below about -50%; inconclusive = mostly about -30% to -49%
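THP-1 cells pretreated 1 hr with compounds (up to 57.5 uM final), then stimulated with LPS (250 ng/mL final) plus ATP (1.25 mM final); secreted IL-1B measured by AlphaLISA after 16 hr, decreased signal indicating inhibition.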
ALOX12 inh: Primary qHTS assay for inhibitors of human arachidonate 12S-lipoxygenase (ALOX12): Round 2 | Polyunsaturated fatty acid lipoxygenase ALOX12 (Homo sapiens), P18054 | actives 1.1% (n = 580,000) | Potency, µM (doses to about 108 µM), inactives show at the top dose activity change, negative = inhibition, usual class: inhibitors | purified 12hLO, xylenol orange hydroperoxide absorbance; note: potency is the fitted concentration of half-maximal effect
Target sequence (P18054 whole entry, looked up): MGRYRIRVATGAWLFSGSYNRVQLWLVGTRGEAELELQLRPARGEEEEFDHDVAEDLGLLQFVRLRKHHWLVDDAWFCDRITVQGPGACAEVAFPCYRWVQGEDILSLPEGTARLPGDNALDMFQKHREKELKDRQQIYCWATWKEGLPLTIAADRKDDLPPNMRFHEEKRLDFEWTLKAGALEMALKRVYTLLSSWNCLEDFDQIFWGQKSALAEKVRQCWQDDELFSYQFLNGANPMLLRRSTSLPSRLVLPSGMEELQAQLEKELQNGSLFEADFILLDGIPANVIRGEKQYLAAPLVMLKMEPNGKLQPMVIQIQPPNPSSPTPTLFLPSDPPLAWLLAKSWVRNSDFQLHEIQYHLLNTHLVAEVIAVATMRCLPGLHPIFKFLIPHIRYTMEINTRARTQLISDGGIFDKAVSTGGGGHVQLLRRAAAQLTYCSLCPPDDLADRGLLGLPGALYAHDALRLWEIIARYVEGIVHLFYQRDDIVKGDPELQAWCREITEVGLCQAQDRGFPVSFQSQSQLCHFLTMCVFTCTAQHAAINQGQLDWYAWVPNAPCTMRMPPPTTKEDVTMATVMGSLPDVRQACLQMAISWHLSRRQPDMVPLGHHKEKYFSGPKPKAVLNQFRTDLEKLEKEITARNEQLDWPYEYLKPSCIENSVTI
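Purified human 12hLO at 150 nM in 25 mM Hepes, 0.01% Triton X-100, pH 7.0, preincubated 15 min at room temperature with compound. Reaction started with 40 uM arachidonic acid, 30 min at room temperature. Hydroperoxide measured by Fe-xylenol orange, 573/405 nm absorbance ratio.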
TDP1 cell CPT: qHTS for Inhibitors of human tyrosyl-DNA phosphodiesterase 1 (TDP1): qHTS in cells in presence of CPT | chicken DT40 Tdp1-/-;hTDP1 cells + 20 nM CPT, ATP luminescence, 48 h | Potency, µM (series often up to 46.2 µM), for the others: top-dose activity change, negative = growth inhibition, actives largely listed as inhibitors | AID 686979, 2013 | actives 12% (n = 420,000); note: potency is the fitted concentration of half-maximal effect; nearly all actives have a fitted effect of over 55% in size
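Chicken DT40 Tdp1-/- cells complemented with human TDP1, 400 cells/well, exposed to compounds plus 20 nM camptothecin for at least 48 h at 37 C; viability read as ATP content by CellTiter-Glo luminescence.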
DT40 TDP1 no CPT: qHTS for Inhibitors of human tyrosyl-DNA phosphodiesterase 1 (TDP1): qHTS in cells in absence of CPT | DT40 Tdp1-/- hTDP1 cells, no CPT, ATP luminescence, 48 h | Potency, µM (titrated, usually from 46.2 µM), for inactives: at the highest dose activity change, negative = growth inhibition, hits mostly inhibitors | actives 15% (n = 420,000) | AID 686978, 2013; note: potency is the fitted concentration of half-maximal effect; nearly all actives have a fitted effect of over 55% in size
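Chicken DT40 Tdp1-/- cells complemented with human TDP1, screened without camptothecin (DMSO vehicle only), 400 cells/well. Compounds pin-transferred, cells incubated at 37 °C for at least 48 hr. Growth read as ATP-dependent luminescence (CellTiter-Glo, 30 min at RT).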
* hit, by the source's call; u = inconclusive; x = no result given; [ ] = remark or other dose. Unless noted, calls come from the whole dose curve; as a rule, active = well fitted curve in the direction sought with a large enough effect; inconclusive = small, poorly fitted or top-dose-only effect, or another doubt; inactive = no such curve, though single readings can be large; an effect the other way counts as inactive or inconclusive. Unless noted, % is set by controls: 0 for no effect and ±100 for the full control effect.

SMILES	HT1080-NT tox	HT1080 IDH1KD tx	IL-1B inflam inh	ALOX12 inh	TDP1 cell CPT	DT40 TDP1 no CPT
CSc1nc2sc3c(c2c(=O)n1-c1ccc(C)cc1)CCCC3	x	x	x	0%	u	8.2µM*
CCOC(=O)CSC1=C(C#N)C(c2ccc(F)cc2)C(C(C)=O)=C(C)N1 (stereo unspecified)	1%	10%	-3	-2%	-28%	u
CCNc1nc(NCC)nc(-n2nc(C)cc2C)n1	2µM*	0.89µM*	-2	12%	2.3µM*	2.6µM*
Nc1ccc(/C=C/C(=O)c2cccs2)cc1	-26%	-19%	-109*	u	8%	u
Cc1ccc(-n2nc(N3CCN(S(=O)(=O)c4cccc5nsnc45)CC3)ccc2=O)cc1	x	x	x	-30%	x	x
COC(=O)c1sccc1S(=O)(=O)Nc1ccc(C(O)(C(F)(F)F)C(F)(F)F)cc1	u	u	-17	u	18µM*	21µM*
CN(C)CCCN(Cc1cccs1)C(=S)NCc1ccccc1	x	x	x	37%	x	x
CN1C(=O)/C(=C/c2cccc([N+](=O)[O-])c2)C(=O)N1c1ccccc1	1%	-8%	-19	40µM*	u	u
Cc1nn(-c2ccccc2)c2c1N(CCCC(=O)NCc1ccc(N(C)C)cc1)C(=O)CS2	x	x	x	-16%	23µM*	23µM*
COc1ccc(SCc2cc(=O)c3cc(Cl)ccc3[nH]2)cc1	x	x	x	-14%	21µM*	3.7µM*
Cc1cccc(NC(=O)NCC2CCOCC2)c1C	x	x	x	26%	x	x
Cc1nnc(N2CCCC(C(=O)NCc3ccccc3F)C2)c2nn(-c3ccccc3)c(C)c12 (stereo unspecified)	12%	13%	5	0%	u	1%
O=C(CSc1nc2ccccc2n1C(F)F)c1ccc(Cl)cc1	x	x	x	-16%	x	x
O=S(=O)(c1ccccc1F)N1CCN(c2nc(-c3cccs3)nc3ccccc23)CC1	23%	20%	x	-16%	u	11µM*
C=CCn1c(C)cc(C(=O)Cn2c(=O)c3c(ncn3CC)n(Cc3ccccc3)c2=O)c1C	x	x	x	-4%	x	x
S=c1[nH]nc(-c2ccccn2)n1/N=C/c1cccc2ccccc12	13%	22%	9	5.6µM*	-1%	0%
CS(=O)(=O)N1CCCN(Cc2cccc(C#N)c2)CCNC(=O)CC1c1ccccc1 (stereo unspecified)	x	x	x	-5%	x	x
CCNC(=O)N[C@H]1C[C@@H](c2nc(-c3ccc(OC(F)(F)F)cc3)no2)N(C)C1	x	x	x	13%[176 µM]	x	x
CN(CCOc1ccccc1)C(=O)c1cc(S(=O)(=O)N2CCCCC2)ccc1Cl	-12%	-2%	-65*	0%	u	u
Cc1nc2c(-c3ccc(F)cc3)c(C)nn2c(C)c1CCC(=O)N1CCC(Cc2ccccc2)CC1	-1%	-11%	-11	u	u	23µM*
Cc1ccc(-c2cc(C(=O)N3CCN(c4ncccn4)CC3)c3ccccc3n2)cc1	u	u	-17	u	u	16µM*
C[C@@H](NC(=O)N1CCOC[C@H]1c1ncc(-c2ccc(F)cc2)[nH]1)c1ccccc1	x	x	x	36%[176 µM]	x	x
CCOC(=O)c1cnn(-c2cc(C)nc3c(-c4ccc(Cl)cc4)c(C(F)(F)F)nn23)c1N	x	x	x	-3%	x	x
Nc1c(C(=O)NCc2ccc(Cl)cc2)sc2nc(-c3ccc(F)cc3)ccc12	x	x	x	-23%	18µM*	21µM*
CCOC(=O)c1cccc(NC(=O)c2cc3sccc3n2Cc2ccc(Cl)cc2)c1	x	x	x	-15%	u	18µM*
SMILES	HT1080-NT tox	HT1080 IDH1KD tx	IL-1B inflam inh	ALOX12 inh	TDP1 cell CPT	DT40 TDP1 no CPT
O=C(c1ccoc1)N1CC[C@@H]2[C@@H](CCC(=O)N2CCc2cnc[nH]2)C1	x	x	x	13%	x	x
Cc1cccc(-c2ncc(CN3CCN(C4CCCC4)C(CCO)C3)cn2)c1 (stereo unspecified)	-22%	-19%	4	5%	8%	2%
O=c1c2c3c(sc2nc(NCCO)n1-c1ccccc1)CCCC3	u	u	9	0%	6.5µM*	12µM*
CCCCN1C(=O)c2[nH]nc(-c3ccccc3O)c2C1c1ccc(OCc2ccccc2)cc1 (stereo unspecified)	x	x	x	1%	18µM*	u
COc1ccccc1CCn1cnc(-c2cccc(Br)c2)c1C(C)C	x	x	x	-21%	x	x
CCOC(=O)c1c(C)[nH]c(C(=O)CN(C)Cc2cccc(F)c2)c1C	x	x	x	-29%	x	x
COc1ccc([C@@H]2Sc3cc(OC)ccc3N(CCN(C(C)C)C(C)C)C(=O)[C@H]2OC(C)=O)cc1	-14%	-25%	-6	-27%	21µM*	u
Cc1sc(NC(=O)c2ccccc2)c(C(c2ccc(Cl)cc2)N2CCN(CCO)CC2)c1C (stereo unspecified)	u	u	-66*	u	23µM*	26µM*
COc1ccc(CN2C[C@@H](F)[C@@H](OCc3nc4ccc(C)cc4[nH]3)C2)cc1	x	x	x	24%[176 µM]	x	x
CC(C)(C)CC(=O)N1CCC(c2nc3c(nnn3Cc3c(F)cccc3Cl)c(=O)[nH]2)CC1	-16%	-14%	-14	53%	16µM*	u
CCOc1ccc(NC(=O)c2cc3n(n2)C(C(F)(F)F)CC(c2ccco2)N3)cc1 (stereo unspecified)	-19%	-19%	-10	4%	-18%	-27%
CC1=NN(C(=O)c2ccccc2C)C(O)(c2ccc(Cl)cc2)C1 (stereo unspecified)	-20%	-27%	11	7%	u	u
Cn1c(=O)c2c(nc(Sc3ncccn3)n2Cc2ccc(Cl)cc2)n(C)c1=O	-3%	-12%	15	-16%	12µM*	u
O=C(OCc1nc2ccccc2o1)c1ccc(Cl)c(S(=O)(=O)N2CCCCCC2)c1	x	x	x	4%	x	x
COc1cccc(CNC(=O)C(=O)NCC(c2cccs2)S(=O)(=O)c2cccs2)c1 (stereo unspecified)	x	x	x	-3%	u	21µM*
